# Out of some 63,000 compounds screened, about 1,100 (1.7%) were called active. Cut-off read from the data, not from the text of the source: active = cytotoxicity above about 50%; inactive = the rest. The sample as a whole holds a higher share of actives than the screen did. Potency and affinity values are given separately.
# Assay: HPDE-C7 pancreatic duct cell viability loss – fluorescence, HTS (AID 430);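 note: cells exposed to compound for 48 hours before viability readout; 0% = vehicle and 100% = reference cytotoxic drug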
# Settings: HPDE-C7 pancreatic duct cells viability, at 10 µM, stronger effect = higher value
row,SMILES,cytotoxicity
1,COc1cc2c3c(c1)C1(C(=O)N3C(C)(C)C=C2C)C(C#N)=C(N)Oc2cc(O)ccc21 (stereo unspecified),-9.2% (inactive)
2,COc1cc(C2Nc3cccc4cccc(c34)N2)ccc1OC(C)=O,41.1% (inactive)
3,Cc1ccc(CN2CCN(C(=O)C3CCCO3)CC2)cc1 (stereo unspecified),-27.2% (inactive)
4,Clc1ccc2nc(NC3=NCN(CCN4CCOCC4)CN3)nc(-c3ccccc3)c2c1,-2.9% (inactive)
5,Cc1ccc(NC(=O)C2CCCN2S(=O)(=O)c2ccc(F)cc2)c(C)c1 (stereo unspecified),-6.1% (inactive)
6,COc1cc(C(=S)N2CCCC2)cc(Cl)c1O,-4% (inactive)
7,CCCCCn1c(SCCN2CCOCC2)nc2c1c(=O)[nH]c(=O)n2C,5.5% (inactive)
8,Cc1cc(C2N=C(N)Nc3nc4ccccc4n32)c(C)n1-c1ccccc1Cl (stereo unspecified),2.7% (inactive)
9,CCSc1nnc(NC(=O)CSc2nccn2-c2cc(C)cc(C)c2)s1,-2.2% (inactive)
10,COC(=O)c1[nH]c2c(c1C)C(=O)CC(c1cccs1)C2 (stereo unspecified),70.9% (active)
11,O=c1cc(-c2ccccc2)[nH]c2nc3ccccc3n12,34.3% (inactive)
12,C=CCn1c(SCc2csc(C)n2)nc2scc(-c3ccc(C)o3)c2c1=O,86.5% (active)
13,Cc1ccccc1NC(=O)c1c(F)c(F)c(F)c(F)c1F,-10.5% (inactive)
14,Cn1nc(-c2ccc(N3CCCCC3)c(NC(=O)c3ccco3)c2)c2ccccc2c1=O,64.9% (active)
15,Cn1nnc(NC(=O)c2ccccc2F)n1,-4.8% (inactive)
16,O=C(NC1CCCCC1)N1CCCCCC1,-4% (inactive)
17,COc1cc(C2c3c(n[nH]c3C)C(=O)N2c2ccc(Br)cc2)ccc1O (stereo unspecified),27.9% (inactive)
18,N#Cc1nc(-c2ccc(F)cc2)oc1N1CCCC1,-7.6% (inactive)
19,CC1=C(C#N)c2nc(N)c(C#N)c(C)c2/C1=C\c1ccccc1,107% (active)
20,COc1ccc(-c2cn3cccnc3n2)cc1NC(=O)C1CCCC1,-13.7% (inactive)
21,COc1ccc(/C=N/n2cc(-c3ccc(OC)cc3)nc2N)cc1,-8.1% (inactive)
22,Cc1occc1C(=O)Nc1cccnc1,-15.1% (inactive)
23,c1ccc(-c2cn3nc(-c4ccccc4)sc3n2)cc1,-10.8% (inactive)
24,CCOC(=O)c1c(CN2CCCCC2)n(C)c2cc(Br)c(OC)cc12,8.3% (inactive)

row,SMILES,cytotoxicity
1,CCOC(=O)CSC1=C(C#N)C(c2ccc(C)s2)CC(=O)N1 (stereo unspecified),54.7% (active)
2,O=C(Nc1nccs1)c1ccc(Br)o1,-3.3% (inactive)
3,Cc1ccc(NC(=O)CSc2nnc(Cn3c(=O)sc4ccccc43)n2C)cc1Cl,-0.9% (inactive)
4,O=C1c2ccccc2C(O)N1Cc1ccco1 (stereo unspecified),-6.1% (inactive)
5,CC(=O)OCC1OC(n2ccc(=O)[nH]c2=O)C(O)C1O (stereo unspecified),-11.3% (inactive)
6,CCOC(=O)c1cnn2c(C)cc(-c3ccc(F)cc3)nc12,-7.6% (inactive)
7,COc1ccc(-c2nnnn2-c2ccccc2OC)cc1,46.6% (inactive)
8,CCOC(=O)c1cc(C)n(CCc2ccccc2)c1C,-7.6% (inactive)
9,O=C(NCc1ccccn1)c1cc2cc(Br)ccc2oc1=O,4.9% (inactive)
10,COc1cccc(Oc2cn[nH]c2-c2ccc(O)cc2O)c1,36% (inactive)
11,CC(=O)N1c2ccccc2N(Cc2ccc(C)cc2C)C(=O)C1(C)C,58.4% (active)
12,Cc1c(-c2ccccc2)nc(N)c(C#N)c1-c1ccco1,-4.2% (inactive)
13,COc1ccc(N2CCN(C(=O)CCNS(=O)(=O)c3ccc(Br)s3)CC2)cc1,-17.4% (inactive)
14,COCCOC(=O)c1[nH]c2c(c1C)C(=O)CC(c1ccc(N(C)C)cc1)C2 (stereo unspecified),-10.9% (inactive)
15,CC1(C)CC(=O)C=C(Nc2ccccc2F)C1,1.2% (inactive)
16,COc1cccc(OCc2nc3ccccc3c(=O)n2N)c1,-8.2% (inactive)
17,COc1ccc2nc(Nc3nc(C)c(C(C)=O)s3)sc2c1,18.2% (inactive)
18,CCN1CCN(CC(=O)Nc2ccccc2)C(=O)C1=O,-4.7% (inactive)
19,O=C(NC1CCCCC1)c1ccc(CS(=O)(=O)Cc2ccccc2F)o1,-6.3% (inactive)
20,COC(=O)c1sc(NC(=O)c2ccco2)nc1C,-3.5% (inactive)
21,N#CC1=C2SCN(Cc3ccccc3)CN2C(=O)CC1c1cccs1 (stereo unspecified),-17.2% (inactive)
22,COc1ccccc1CC(NC(C)=O)C(=O)NC1CCN(c2nnnn2-c2ccccc2)CC1 (stereo unspecified),-2.9% (inactive)
23,Cc1nc(N2CCCC2)c2nnn(Cc3ccccc3Cl)c2n1,-10.9% (inactive)
24,O=C(NCCc1cccc(Cl)c1)c1cccnc1,-6% (inactive)

row,SMILES,cytotoxicity
1,CCOC(=O)N1CCN(C(=O)c2cn(C)c(=O)c3c2c2ccccc2n3C)CC1,-11.5% (inactive)
2,CCN1CCN(CCNC(=O)c2cn(C(C)c3ccccc3F)nn2)CC1 (stereo unspecified),-5.9% (inactive)
3,COc1ccc(NC2=CC(=O)CC(C)(C)C2)cc1OC,-19.2% (inactive)
4,COc1ccc(OC)c(NS(=O)(=O)c2ccc(SC)cc2)c1,36.3% (inactive)
5,CC(C)Cn1c(N)c(C(=O)NCC2CCCO2)c2nc3ccccc3nc21 (stereo unspecified),26.3% (inactive)
6,O=C(O)C1CCCN(S(=O)(=O)c2ccc(F)cc2)C1 (stereo unspecified),-13.4% (inactive)
7,CCOC(=O)c1cccc(C(=O)OCC)n1,-1% (inactive)
8,Cc1ccc(CNC(=O)c2cn(C3CCCCC3)c(=O)c3c2c2ccccc2n3C)o1,-4% (inactive)
9,c1ccc(CSc2nnc3c(n2)OC(c2ccco2)Nc2ccccc2-3)cc1 (stereo unspecified),-3.6% (inactive)
10,CCOC(=O)c1ccc(NC(=O)CCc2nc(-c3ccc(Cl)cc3)no2)cc1,-3.7% (inactive)
11,CC(C)(O)c1cc(=O)sc2nc3ccccc3n12,-13.4% (inactive)
12,CCOc1ccc(C2C(C(=O)c3ccco3)=C(O)C(=O)N2Cc2cccnc2)cc1OC (stereo unspecified),7.1% (inactive)
13,COc1ccccc1N1CC(C(=O)OCC(=O)c2ccc(F)cc2)CC1=O (stereo unspecified),-16.4% (inactive)
14,COc1ccccc1C1C=C(c2ccc(C)cc2)Nc2nnnn21 (stereo unspecified),-0.5% (inactive)
15,O=C(NC1CCCC1)C1CCCN1C(=O)Nc1ccccc1Cl (stereo unspecified),-20.3% (inactive)
16,CS(=O)(=O)Nc1cccc2cccnc12,6.6% (inactive)
17,COc1ccc(-n2ncc3c(N4CCN(c5cc(C)ccc5C)CC4)ncnc32)cc1,1.5% (inactive)
18,CCOc1ccc(CCNC(=O)Cn2c(-c3nonc3N)nc3ccccc32)cc1OCC,-22.9% (inactive)
19,CCN(c1cccc(C(F)(F)F)c1)S(=O)(=O)c1ccc2c(c1)CCN2C(C)=O,59.5% (active)
20,CCNc1nc(N2CCCCC2)nc(-n2nnc(C(=O)OCC)c2C)n1,-22.1% (inactive)
21,CCCN1Cc2cccc(C(N)=O)c2C1=O,-14.7% (inactive)
22,Cc1cccc2cc(CN(Cc3ccco3)C(=O)c3cccs3)c(=O)[nH]c12,-11.9% (inactive)
23,CCCN(CCC)S(=O)(=O)c1ccc(C(=O)Nc2nnc(-c3cccc(OC)c3)o2)cc1,66.4% (active)
24,COc1ccccc1-n1cnc2cc(NC(C)=O)ccc21,-8.6% (inactive)

row,SMILES,cytotoxicity
1,Cc1cccc(N2CCN(C(=O)Cc3c(C(=O)O)[nH]c4ccc(Cl)cc34)CC2)c1C,76.3% (active)
2,COc1ccc(-c2nc(N)ncc2Oc2ccccc2Br)c(O)c1,-2.2% (inactive)
3,COc1ccc(C2C(C#N)=C(N)Oc3cc(O)ccc32)cc1OC (stereo unspecified),-6.7% (inactive)
4,Cc1ccc(SC(C)C(=O)NCC(C)C)cc1 (stereo unspecified),-2.6% (inactive)
5,CCCSc1ccc2nc(NC(=O)OC)[nH]c2c1,67.1% (active)
6,c1ccc(-c2nnc(N3CCN(c4ccccn4)CC3)c3ccccc23)cc1,5.2% (inactive)
7,Cc1nc2c3c4c(sc3n3c(SCC(=O)NCc5ccco5)nnc3n2n1)COC(C)(C)C4,-6.3% (inactive)
8,O=C(C1CCC(Cn2c(=S)[nH]c3ccccc3c2=O)CC1)N1CCOCC1 (stereo unspecified),-5.9% (inactive)
9,Cc1ccccc1Cc1c(C)nc2c(C(=O)N3CCN(Cc4ccc5c(c4)OCO5)CC3)cnn2c1C,-6.7% (inactive)
10,O=C(NCc1ccc(F)cc1)c1ccc(CS(=O)(=O)Cc2ccccc2F)o1,-13.3% (inactive)
11,NC(=O)c1ccsc1NC(=O)COC(=O)c1ccccc1NCc1ccco1,0.6% (inactive)
12,CN(C)C=C1C(=O)c2ccccc2C1=O,29.6% (inactive)
13,Cc1nc2ccc(S(=O)(=O)NCC(=O)N3CCC(C)CC3)cc2s1,-1% (inactive)
14,O=C1c2ccccc2-c2onc3ccc(NCCCn4ccnc4)c1c23,20.3% (inactive)
15,CCOC(=O)CSc1nc(N)c(C#N)c(-c2ccc(OC)cc2)c1C#N,-6.1% (inactive)
16,Cc1ccc(NC(=O)NC2(C(=O)NCc3ccco3)CCCCC2)cc1,-5.6% (inactive)
17,CN(C)C(=O)COn1c(SCC(=O)N(C)C)nc2ccccc2c1=O,-6.6% (inactive)
18,O=C(Nc1c(F)cc(F)cc1Br)c1ccco1,0.6% (inactive)
19,Cc1ccc(NS(=O)(=O)c2ccc(OCC(=O)NCc3ccco3)cc2)cc1,6.8% (inactive)
20,CCN(Cc1ccccc1)Cc1cc(OC)cc(OC)c1,8% (inactive)
21,CCOC(=O)c1sc(Nc2nc3c(OC)cccc3s2)nc1C,63.9% (active)
22,CCOc1ccccc1OCC(=O)O,4.2% (inactive)
23,COc1ccc(S(=O)(=O)NCCSc2ccc(C)cc2)cc1OC,12.8% (inactive)
24,Cc1onc(-c2ccccc2)c1C(=O)Nc1cc(C(F)(F)F)ccc1N1CCOCC1,69.1% (active)

# Reference: PubChem BioAssay AID430 (Sanford-Burnham Center for Chemical Genomics, 2006)
